# According to publication PMC5540273 (PLoS ONE, 2017):
# Like-named read-outs stand apart in the source and are kept apart here.
# Experiments:
# [1] = test system: CDK8; conditions: concentration: 1 μM, replicates: in singlicate; n = 1
# [2] = test system: CDK9; conditions: concentration: 1 μM, replicates: in singlicate; n = 1
# [3] = test system: CDKL1; conditions: concentration: 1 μM, replicates: in singlicate; n = 1
# [4] = test system: CDKL2; conditions: concentration: 1 μM, replicates: in singlicate; n = 1
# [5] = test system: CDKL3; conditions: concentration: 1 μM, replicates: in singlicate; n = 1
# [6] = test system: CDKL5; conditions: concentration: 1 μM, replicates: in singlicate; n = 1
# [7] = test system: CHEK1; conditions: concentration: 1 μM, replicates: in singlicate; n = 1
# [8] = test system: CHEK2; conditions: concentration: 1 μM, replicates: in singlicate; n = 1
# [9] = test system: CIT; conditions: n = 1
# [10] = test system: CLK1; conditions: concentration: 1 μM, replicates: in singlicate; n = 1
# [11] = test system: CLK2; conditions: concentration: 1 μM, replicates: in singlicate; n = 1
# [12] = test system: CLK3; conditions: concentration: 1 μM, replicates: in singlicate; n = 1
# [13] = test system: CLK4; conditions: concentration: 1 μM, replicates: in singlicate; n = 1
# [14] = test system: CSF1R-autoinhibited; conditions: concentration: 1 μM, replicates: in singlicate; n = 1
# [15] = test system: CSF1R; conditions: concentration: 1 μM, replicates: in singlicate; n = 1
# [16] = test system: CSK; conditions: concentration: 1 μM, replicates: in singlicate; n = 1
# [17] = test system: CSNK1A1L; conditions: concentration: 1 μM, replicates: in singlicate; n = 1
# [18] = test system: CSNK1A1; conditions: concentration: 1 μM, replicates: in singlicate; n = 1
# [19] = test system: CSNK1D; conditions: concentration: 1 μM, replicates: in singlicate; n = 1
# [20] = test system: CSNK1E; conditions: concentration: 1 μM, replicates: in singlicate; n = 1
# [21] = concentration: 1 μM, replicates: in singlicate
# 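Note: KINOMEscan kinase panel screen.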
compound,measurement,setting,value
Cl.NC(=O)c1cccc(Nc2nccc(Nc3ccc(Oc4c(Cl)cccc4Cl)c(Cl)c3)n2)c1 [GW659009],%Inh,[1],18%
same,%Inh,[2],0%
same,%Inh,[3],0%
same,%Inh,[4],15%
same,%Inh,[5],0%
same,%Inh,[6],0%
same,%Inh,[7],1%
same,%Inh,[8],0%
same,%Inh,[9]; [21],9%
same,%Inh,[10],46%
same,%Inh,[11],0%
same,%Inh,[12],0%
same,%Inh,[13],34%
same,%Inh,[14],0%
same,%Inh,[15],10%
same,%Inh,[16],0%
same,%Inh,[17],0%
same,%Inh,[18],13%
same,%Inh,[19],0%
same,%Inh,[20],0%
CCn1c(-c2nonc2N)nc2c(C#CC(C)(C)O)ncc(OCCCCN)c21.O=C(O)C(F)(F)F.O=C(O)C(F)(F)F [GSK507274],%Inh,[1],0%
same,%Inh,[2],0%
same,%Inh,[3],0%
same,%Inh,[4],53%
same,%Inh,[5],0%
same,%Inh,[6],10%
same,%Inh,[7],2%
same,%Inh,[8],0%
same,%Inh,[9]; 1 µM,100%
same,%Inh,[10],21%
same,%Inh,[11],69%
same,%Inh,[12],11%
same,%Inh,[13],43%
same,%Inh,[14],0%
same,%Inh,[15],21%
same,%Inh,[16],0%
same,%Inh,[17],18%
same,%Inh,[18],19%
same,%Inh,[19],29%
same,%Inh,[20],38%
c1ccc(Oc2ccc(Nc3ccnc4cc(-c5ccc(CNCCN6CCOCC6)o5)ccc34)cc2)nc1 [GW567145],%Inh,[1],55%
same,%Inh,[2],0%
same,%Inh,[3],2%
same,%Inh,[4],9%
same,%Inh,[5],0%
same,%Inh,[6],0%
same,%Inh,[7],0%
same,%Inh,[8],90.6%
same,%Inh,[9]; [21],7%
same,%Inh,[10],17%
same,%Inh,[11],0%
same,%Inh,[12],0%
same,%Inh,[13],0%
same,%Inh,[14],40%
same,%Inh,[15],68%
same,%Inh,[16],77%
same,%Inh,[17],0%
same,%Inh,[18],0%
same,%Inh,[19],0%
same,%Inh,[20],0%
CN1CCN(CCCNc2nccc(-c3c(-c4ccc(F)cc4)nn4cc(C(F)(F)F)ccc34)n2)CC1 [GW621581],%Inh,[1],19%
same,%Inh,[2],0%
same,%Inh,[3],0%
same,%Inh,[4],21%
same,%Inh,[5],0%
same,%Inh,[6],0%
same,%Inh,[7],10%
same,%Inh,[8],0%
same,%Inh,[9]; [21],71%
same,%Inh,[10],21%
same,%Inh,[11],15%
same,%Inh,[12],0%
same,%Inh,[13],22%
same,%Inh,[14],0%
same,%Inh,[15],0%
same,%Inh,[16],0%
same,%Inh,[17],12%
same,%Inh,[18],83%
same,%Inh,[19],90.6%
same,%Inh,[20],92.9%
CN(c1ccc(NC(=O)Nc2cc(C(F)(F)F)ccc2F)cc1)c1ccnc(Nc2ccc(S(N)(=O)=O)cc2)n1 [GW809893],%Inh,[1],98.9%
same,%Inh,[2],93.5%
same,%Inh,[3],80%
same,%Inh,[4],99.9%
same,%Inh,[5],99.4%
same,%Inh,[6],26%
same,%Inh,[7],0%
same,%Inh,[8],20%
same,%Inh,[9]; [21],57%
same,%Inh,[10],47%
same,%Inh,[11],13%
same,%Inh,[12],0%
same,%Inh,[13],16%
same,%Inh,[14],0%
same,%Inh,[15],25%
same,%Inh,[16],9%
same,%Inh,[17],9%
same,%Inh,[18],15%
same,%Inh,[19],0%
same,%Inh,[20],1%
NCCCC(NC(=O)c1cc(Br)c(-c2ccnc3[nH]ccc23)s1)c1ccccc1.O=C(O)C(F)(F)F.O=C(O)C(F)(F)F (stereo not drawn) [GSK1287544],%Inh,[1],27%
same,%Inh,[2],4%
same,%Inh,[3],0%
same,%Inh,[4],40%
same,%Inh,[5],0%
same,%Inh,[6],0%
same,%Inh,[7],0%
same,%Inh,[8],0%
same,%Inh,[9]; [21],90%
same,%Inh,[10],51%
same,%Inh,[11],61%
same,%Inh,[12],33%
same,%Inh,[13],45%
same,%Inh,[14],0%
same,%Inh,[15],2%
same,%Inh,[16],0%
same,%Inh,[17],59%
same,%Inh,[18],90%
same,%Inh,[19],82%
same,%Inh,[20],84%
CCS(=O)(=O)c1ccc(OC)c(Nc2nccc(-c3c(-c4cccc(NC(=O)c5c(F)cccc5F)c4)nn4ncccc34)n2)c1 [GSK326180],%Inh,[1],16%
same,%Inh,[2],0%
same,%Inh,[3],6%
same,%Inh,[4],15%
same,%Inh,[5],0%
same,%Inh,[6],0%
same,%Inh,[7],10%
same,%Inh,[8],0%
same,%Inh,[9]; [21],8%
same,%Inh,[10],40%
same,%Inh,[11],0%
same,%Inh,[12],9%
same,%Inh,[13],21%
same,%Inh,[14],0%
same,%Inh,[15],24%
same,%Inh,[16],17%
same,%Inh,[17],0%
same,%Inh,[18],0%
same,%Inh,[19],7%
same,%Inh,[20],35%
CN1CCN(Cc2cccc(-c3ccc4c(Nc5ccc(Oc6ccccc6)cc5)ccnc4c3)c2)CC1 [GW578342],%Inh,[1],30%
same,%Inh,[2],0%
same,%Inh,[3],0%
same,%Inh,[4],0%
same,%Inh,[5],0%
same,%Inh,[6],0%
same,%Inh,[7],0%
same,%Inh,[8],38%
same,%Inh,[9]; [21],11%
same,%Inh,[10],11%
same,%Inh,[11],6%
same,%Inh,[12],0%
same,%Inh,[13],0%
same,%Inh,[14],43%
same,%Inh,[15],5%
same,%Inh,[16],76%
same,%Inh,[17],0%
same,%Inh,[18],0%
same,%Inh,[19],0%
same,%Inh,[20],2%
FC(F)(F)c1ccc(/C=C/c2cncnc2Nc2ccc3[nH]c(Cc4ccccc4)nc3c2)cc1 [GW709199],%Inh,[1],64%
same,%Inh,[2],0%
same,%Inh,[3],42%
same,%Inh,[4],38%
same,%Inh,[5],0%
same,%Inh,[6],0%
same,%Inh,[7],0%
same,%Inh,[8],18%
same,%Inh,[9]; [21],55%
same,%Inh,[10],23%
same,%Inh,[11],0%
same,%Inh,[12],11%
same,%Inh,[13],0%
same,%Inh,[14],0%
same,%Inh,[15],4%
same,%Inh,[16],0%
same,%Inh,[17],36%
same,%Inh,[18],33%
same,%Inh,[19],3%
same,%Inh,[20],28%
